# NALP1 yeast inh – NALP1 inhibition | inhibition, % at 10 µM | actives 0.61% (n = 280,000) | S. cerevisiae NALP1/ASC/caspase-1 growth, X-gal OD620, 72 h; in the data active means inhibition mostly above about 24%, no sharp cut-off; inactive means mostly below about 32%
# HSP90 refold inh – blocks HSP90-mediated luciferase refolding in reticulocyte lysate | Rabbit reticulocyte lysate, luciferase refolding luminescence, 3 h | inhibition, % at 5.6 µM | actives 0.91% (n = 290,000) | AID 1789;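 active means inhibition above the screen-wide mean plus 3 SD, computed separately per campaign, cut at about 16% in these data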;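 further: 0% = DMSO wells and 100% = 60 µM geldanamycin wells; inhibitors lower the luminescence because luciferase stays unfolded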
# p-CIP stab down – p/CIP protein destabilization. decrease of EGFP signal, % at 10 µM. F442A p/CIP-EGFP cells, EGFP fluorescence, 16 h. Q05BA5. actives 0.01% (n = 290,000);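 active means EGFP signal decrease of at least 30% at 10 µM or well 3 SD below plate mean, unless failing retest; inactive means the rest, including hits failing retest or dose response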
# HSF-1 act – increases HSF-1 driven luciferase reporter signal | NIH3T3-HGL HSF-1 luciferase reporter, MG132, 8 h; 100% = twice DMSO control signal | activation, % at 9 µM | actives 1.7% (n = 300,000) | AID 504408;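 active means mean replicate activation of at least 50% with a set share of replicates each reaching 50%; inconclusive means only one of those two conditions met; inactive means mean below 50% and too few replicates reaching it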;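 further: 0% = median of the neutral control wells and 100% = twice that signal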
# HSF1 inh – HSF1 inhibition | NIH3T3-HGL HSE-luciferase, MG132-induced, luminescence 8 h; stronger effect = lower value | activity change, negative = inhibition, % at 7.5 µM (by protocol) | actives 0.77% (n = 300,000);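 active means more than half of replicate wells show activity change below -50%, luminescence cut by over half; inconclusive means some wells, but at most half, below -50%; inactive means no replicate well below -50%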;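 further: luciferase reports HSF-1 transcriptional activity via heat shock element; 0% = median of DMSO wells and -100% = zero luminescence signal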
# Hsp70 activator – transcriptional activators of Hsp70 | HeLa Hsp70 promoter luciferase reporter, luminescence; scaled: vehicle 0, proteasome-inhibitor control 100% | activation, % at 10 µM | actives 0.04% (n = 200,000);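 active means activation above the mean across all tested compounds plus 3 SD, cutoff set per campaign, cut at about 5.5% in these data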;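 further: 100% = MG132 at 30 µM as the positive control and 0% = DMSO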
# Starred values were filed as active, the others as inactive; i = inactive; ? = inconclusive; . = not tested or not shown. Shown are actives, neighbours in structure and some others; about 3.8% of the full set was active somewhere.
SMILES,NALP1 yeast inh,HSP90 refold inh,p-CIP stab down,HSF-1 act,HSF1 inh,Hsp70 activator
Oc1ccc(O)c(Cc2nc3ccccc3s2)c1,6,5,-6,69*,43,1
C=CCOc1cccc(C(=O)/C=C2/C(=O)Nc3ccccc32)c1,-3,2,-10,236*,158,.
CCOCCCNC(=S)N1CCN(Cc2ccco2)CC1,20,0,-10,11,-5,0
CCC(C)c1ccccc1NC(=O)CN1CCN(C/C=C/c2ccccc2)CC1 (stereo not drawn),53*,0,0,6,-1,-1
Cc1ccc(-n2c(=O)c(C#N)cc3c(=O)n4cccc(C)c4nc32)cc1,37*,1,-6,-1,-1,0
Cn1cc(S(=O)(=O)N2CCOCC2)cc1C(=O)Nc1cccc(Cl)c1,-2,-8,1,-4,-3,.
O=C(CC(=O)c1ccccc1)Nc1ccc2c(c1)OCCO2,14,0,-4,54*,28,0
Cc1ccc(NC(=O)Cc2nnc(SCC(=O)NC3CCCC3)n2C)c(C)c1,-2,2,4,-5,-8,.
CCS(=O)(=O)N1CCCC(C(=O)c2ccc(OC)cc2C)C1 (stereo not drawn),14,2,-12,5,0,0
COc1ccc(C(=O)/C=C/Nc2ccc([N+](=O)[O-])cc2C)c(OC)c1,45,-4,-11,-2,6,0
COc1cc2c(cc1NC(=O)C(C)Sc1ccc(NC(C)=O)cc1)oc1ccccc12 (stereo not drawn),21,2,0,-68,-60*,0
O=C(CC1Sc2ccccc2NC1=O)c1ccc(Br)cc1 (stereo not drawn),28,-5,4,70*,32,0
CN(C(=O)C1CCC(=O)N(Cc2ccccc2F)C1)C1CCOCC1 (stereo not drawn),7,-2,2,6,-4,.
O=C(NC1CCCCC1)c1ccc(CS(=O)Cc2ccc(Cl)cc2)o1 (stereo not drawn),-16,1,-9,-14,2,.
COc1ccc(Cl)cc1NC(=O)CSc1nc2ccsc2c(=O)n1CC1CCC(C(=O)O)CC1 (stereo not drawn),25,0,-15,-69,-60*,.
O=C(Nc1nc2c(F)cc(F)cc2s1)c1ccccn1,10,2,-39,423*,348,0
CCCCc1ccc(/C=C2/C(=O)ON=C2c2ccccc2)s1,4,-6,1,83*,28,0
CC1(C)CCCC2=C1CC1C(=O)N(N)C(=O)C1C2 (stereo not drawn),17,0,-16,7,-10,.
O=C(Nc1cccc(-c2cn3ccccc3n2)c1)c1cnccn1,5,9,-12,54*,16,0
COC(=O)c1ccc2ccccc2n1,.,.,.,19,5,.
Cc1ccc(NC(=O)c2ccc(OC(=O)COc3cccc(Cl)c3)cc2)cc1,28,6,-2,16,10,0
O=C(CCN1C(=O)/C(=C/c2cccs2)SC1=S)Nc1ccccc1O,-18,-1,7,69*,43,.
COc1ccc(-n2nc(C(=O)NCC(=O)N3CCN(c4ccccc4OC)CC3)c3ccccc3c2=O)cc1OC,4,3,7,13,3,.
COc1ccc2cnn(-c3ccc(C)cc3)c(=O)c2c1OC,64*,2,-6,0,9,0
O=C(Nc1ccc2ccccc2c1)c1cccc(F)c1,20,-1,-6,79*,39,.
SMILES,NALP1 yeast inh,HSP90 refold inh,p-CIP stab down,HSF-1 act,HSF1 inh,Hsp70 activator
CN1CCN(S(=O)(=O)c2cccc(C(=O)NCCC3=CCCCC3)c2)CC1,.,.,.,-82,-76*,.
COc1cccc(C(=O)NNC(=S)NC2CCCCC2)c1,-2,-3,-9,28,10,0
Cc1ccc(Nc2nc(-c3sc(NC(=O)c4ccco4)nc3C)cs2)cc1,31,11,-13,6,0,0
Cc1ccc(Oc2c(CO)c(-c3ccccc3)nn2C)cc1,6,2,1,-2,2,0
Cc1cc(C)n(-c2ccc(S(N)(=O)=O)cc2[N+](=O)[O-])n1,-2,4,-6,-10,-6,0
COc1ccc(C(C#N)=C2C=CC(=NO)C=C2)cc1,.,13,-11,168*,118,.
CN(C)CCCN(C(=O)COc1ccccc1)c1nc2cc3c(cc2s1)OCCO3,10,3,3,21,5,.
COc1ccccc1C1=NOC(COc2ccc3c(C)cc(=O)oc3c2)C1 (stereo not drawn),40*,6,-21,-23,-21,.
Cc1ccc2c(c1)N(Cc1ccc([N+](=O)[O-])cc1)C=NS2(=O)=O,-3,-4,2,-71,-65*,.
CC1CCc2c(sc(NC(=S)NC(=O)c3ccccc3)c2C#N)C1 (stereo not drawn),.,1,-6,59*,33,.
O=C(O)C1=C[C@H](c2ccc(C(F)(F)F)cc2)C[C@H](OCc2ccc(CO)cc2)O1,22*,1,7,4,3,0
Cn1c(NC(=O)/C=C/c2ccccc2)cc(=O)n(C)c1=O,15,-3,-30,29,15,0
Nc1ccc2oc3ccccc3c2c1,28,16*,4,-9,-22,0
CCCCCOc1ccc(NC2=CC(=O)CCC2)cc1,15,-5,2,4,-4,.
COc1ccc(C)cc1NC(=O)C1CCN(S(=O)(=O)c2c(C)noc2C)CC1,23,-2,5,3,-2,.
CCn1c(CNC(=O)c2ccc3c(c2)OCO3)nnc1SCC(=O)Nc1ccccc1F,-3,1,4,27,5,.
COc1ccc(NC(=O)N2CCN(S(C)(=O)=O)CC2)cc1,3,2,-5,-6,-4,0
COc1ccccc1-n1nnnc1SCC(=O)NCC1CCCO1 (stereo not drawn),.,.,.,8,-3,.
CNC(=O)c1nnsc1S(=O)(=O)c1ccc(Cl)cc1,90*,2,-8,158*,102,0
COc1cccc2c1C(=O)c1c(O)c3c(c(O)c1C2=O)C[C@@](O)(C(C)=O)C[C@@H]3O[C@H]1C[C@H](N)[C@H](O)[C@H](C)O1,22,4,-73,.,.,12*
COc1ccccc1/C=C/C(=O)NC(=S)NCC1CCCO1 (stereo not drawn),-3,-1,5,-22,-6,0
CCN1/C(=C/C=C/c2oc3ccc(-c4ccccc4)cc3[n+]2CC)Oc2ccc(-c3ccccc3)cc21,51*,7,i,103*,62,0
O=C(O)c1ccccc1OC(C(=O)Nc1cc(Cl)cc(Cl)c1)c1ccccc1 (stereo not drawn),22,5,2,58*,14,.
CC(C)CN=Cc1c(O)c([N+](=O)[O-])cc2oc3c(c12)CCCC3,50*,1,-15,-13,-17,0

# High-throughput results: PubChem BioAssay, several laboratories
